In ChEMBL document CHEMBL4513216, “Probing the Open Global Health Chemical Diversity Library for Multistage-Active Starting Points for Next-Generation Antimalarials” (ACS Infect Dis, 2020):
Out of some 65,000 compounds screened, about 2,100 (3.2%) showed an effect of 50% or more. The median lay at about -52%. The full list was thinned out, with strong results kept by preference.

These molecules were tested on Plasmodium falciparum (assay: Screen against P. falciparum Asexual Blood Stage (ABS), at 5uM). Settings: tested at 5 uM.
Format: functional, Dd2

Row | SMILES | INHIBITION [%]
1 | c1ccc(C2CN(C3CC3)CC3(CCN(Cc4cscn4)CC3)C2)cc1 (stereo not drawn) | 80.4
2 | Cc1ccc(Oc2cc(F)ccc2O[C@@H]2CCC[C@@H](N)[C@H]2O)cc1 | 91.1
3 | CC1CN(CCc2ccncc2)CCO1 (stereo not drawn) | -107
4 | CC(C)OCCNC1(c2ccc(Cl)cc2)CCOCC1 | 37.7
5 | COCC1CC2(CCN(Cc3ccccn3)CC2)CN1C(C)C (stereo not drawn) | 9.58
6 | Cc1noc(C)c1C(=O)N1CCC2(CC1)c1nc[nH]c1CCN2C | -42.4
7 | CCN1CC(=O)NCC12CCN(C(=O)c1ccno1)C2 (stereo not drawn) | -7.44
8 | COc1ncccc1CN1CCC2[C@H]1CCN2CCN(C)C (stereo partly drawn) | 53.9
9 | Cc1nc(=O)c(CC(=O)N2C[C@H]3CC[C@@H](C2)N(CC2CCC2)C3)c(C)[nH]1 | -89.5
10 | CN1CCN([C@@H]2CN(C(=O)c3ccnnc3)[C@@H]3CCCO[C@H]23)CC1 | -103
11 | CC(C)(C)c1cc(CN2C[C@@H]3CC[C@H]2CN(Cc2ccccn2)C3)n[nH]1 | 74.1
12 | c1ccc(CN2C[C@@H]3CCCO[C@@H]3[C@H](Nc3ccccn3)C2)nc1 | 18.5
13 | COc1ccccc1COCC(O)CN1CC(n2cccn2)C1 (stereo not drawn) | 78.9
14 | CCC(C)CN1CCC(n2cc(C3CCCCC3)nn2)CC1 (stereo not drawn) | 77.1
15 | CC(NCC1(N(C)C)CCOCC1)c1ccc(Cl)cc1 (stereo not drawn) | 74.6
16 | c1cc(-c2n[nH]cc2-c2ccnc(N3CCCC3)n2)ccn1 | 81.1
17 | O=C(c1ccco1)N1CCN2C[C@H](OCc3cccnc3)C[C@H]2C1 | -180
18 | CN(C)CC(=O)N1C[C@H]2CCC[C@@]2(COc2ccccn2)C1 | 84.9
19 | CC(C)CN1CCCC2(CCN(c3ccccn3)C2)C1 (stereo not drawn) | 71.2
20 | COc1cc(N2CCC[C@]3(C(=O)O)CN(C(C)C)C[C@@H]3C2)ncn1 | -85.1
21 | CN(C)C(=O)C1CCC2(CCNCC2)C1 (stereo not drawn) | -63
22 | Cc1cnc(NCCc2c[nH]cn2)nc1-c1ccnn1C | -84
23 | O=C(O)[C@@H]1CN(CC2CCC2)C[C@H]1c1ccc(F)cc1 | -73.4
24 | COc1ncccc1CN1C[C@@H]2OCCN(CCN(C)C)[C@@H]2C1 | -3.36
25 | C[C@H]1C[C@@H]2CCN(Cc3nccs3)C[C@H]2O1 | -9.59
26 | Cc1nc(CN2CCCC2Cn2ccnc2C(C)C)nc2ccccc12 (stereo not drawn) | 77.3
27 | CC(C)N1CCC(NCc2cccnc2N(C)Cc2ccccc2)CC1 | 84.1

Row | SMILES | INHIBITION [%]
28 | FC1(F)CCNCC12CCN(c1ncccn1)C2 (stereo not drawn) | 19.8
29 | c1ccc(CNc2ncc(CN3CC[C@@H]4CC[C@H](C3)N4)cn2)cc1 | -65
30 | O=C(c1ccco1)N1CCN2C[C@H](Oc3cncnc3)C[C@H]2C1 | -20.6
31 | CC(C)[C@H](CO)Nc1nccc(-c2c[nH]nc2-c2ccncc2)n1 | 83.9
32 | CS(=O)(=O)N1CCC2(CCCN(Cc3ccccn3)C2)C1 (stereo not drawn) | -32.2
33 | COc1ccc(C2SCC(=O)Nc3ccsc32)cc1 (stereo not drawn) | -71.1
34 | Cc1cnc(N2CCCC3(CCCN3CC(=O)N(C)C)C2)nc1 (stereo not drawn) | -98.2
35 | FC1(F)CCNCC12CCN(c1ccccn1)C2 (stereo not drawn) | 58.6
36 | Cc1noc(C)c1CN1C[C@@H]2CC(F)(F)C[C@@H]2C1 | -59.4
37 | Cc1cc(C)nc(C2CCCNC2)n1 (stereo not drawn) | -66.3
38 | c1ccc(N2CCC3(COCCN(Cc4cccs4)C3)C2)nc1 (stereo not drawn) | 37.5
39 | CCOc1ccc(Cl)cc1C1CCCN1 (stereo not drawn) | 87.7
40 | c1cnc(NC[C@@H]2CCC[C@@H]3CN(Cc4cc[nH]n4)C[C@@H]32)nc1 | -16.9
41 | Cc1nc(CN2CCO[C@@H]3CC(COc4ccccn4)C[C@H]32)cs1 (stereo partly drawn) | -52.4
42 | CNC(=O)C1CCC2(CCNCC2)C1 (stereo not drawn) | -92
43 | CCN1C[C@@H]2[C@@H](OC)CCN(S(=O)(=O)c3cccnc3)[C@@H]2C1 | -17.9
44 | CCCNc1cc(-c2c[nH]nc2C2CCN(C(=O)C3CCC3)C2)ccn1 (stereo not drawn) | 92.5
45 | COCC1CC2(CCN(CC3CC3)CC2)CN1Cc1ccccn1 (stereo not drawn) | 42.4
46 | CC(C)n1[nH]c(=O)c2c1NC(=O)CSC2c1ccc(OCC(N)=O)cc1 (stereo not drawn) | -43.5
47 | Cc1cccc(Cc2cc(C)nc(C3CCCNC3)c2)c1 (stereo not drawn) | 80.1
48 | Clc1cc(Cl)cc(CN2CCC(NCc3ncc[nH]3)CC2)c1 | 84.7
49 | Cc1ccccc1CC(=O)N1C[C@@H](O)[C@H](N2CCOCC2)C1 | -16.5
50 | c1ccc(COC[C@@]23CCC[C@@H]2CN(Cc2ccccn2)C3)nc1 | -56.9
51 | COCCN1CCc2c(cnc(-c3ccoc3)c2C(=O)O)C1 | -47.6
52 | Cc1cccnc1CN(C)CC1(O)CCCN(CC2CCCCC2)C1=O (stereo not drawn) | 44.3
53 | Cc1cnn(CC2CCCN2Cc2nc(C)c3ccccc3n2)c1 (stereo not drawn) | 78
